Consider 40 compounds from PubChem BioAssay (NCI).

The panel holds about 83,000 compounds, 20% with a hit somewhere; the sample as a whole holds those more often.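 Treatment: one concentration, 48 hours, 96-well format. Scoring: percent growth, with anything below 10 considered active.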 A number with no mark means an inactive call. Calls of active or inactive are those of the source.

The assay relates to NCI-H460 lung. Briefly: NCI-60 one-dose screen, 48 h (100 = growth as untreated, 0 = no growth, -100 = all killed). As to conditions: 10 µM. Here is the method:
Growth inhibition of the NCI-H460 human Non-Small Cell Lung tumor cell line is measured as a screen for anti-cancer activity. Cells are grown in 96 well plates and exposed to the test compound for 48 hours. Compounds are tested at a single concentration, which is 10^-5 M for most compounds. The reported endpoint is percent growth (GI% or GIPRCNT), where numbers from 0 - 100% represent growth inhibition, and numbers from -100% - 0 represent cell death. For example, a value of 40 represents 60% growth inhibition. A value of 0 means no net growth occurred over the course of the experiment. A value of -40 indicates 40% of cells at the beginning of the experiment died by the end of the experiment. A value of -100 means all cells are dead at the end of the experiment.
NCI-60 Human Tumor Cell Lines Screen was performed using the standard one-dose NCI protocol, which is described in more detail at https://dtp.cancer.gov/discovery_development/nci-60/default.htm.
Compounds with GIPRCNT values below 10 were considered active. Activity score was based on GIPRCNT using the following formula: […]
Score is 0 for GIPRCNT values of 100 or above, 50 for GIPRCNT values of 0, and 100 for GIPRCNT values of -100.
As to `Cc1ccc2oc3nc(C)c(C(=O)NCc4ccccc4)cc3c(=O)c2c1`, the growth is 41.4%.
Turning to `COc1cc(Nc2ccnc(NCCCNc3ccnc4cc(Cl)ccc34)n2)cc(OC)c1`, the growth was -4.19% (active).
Take `O=C(Nc1nc(-c2ccccc2Cl)cs1)c1cc(-c2ccc(Cl)cc2)nc2ccc(Cl)cc12`: the growth was 96.3%.
With `CCCCOc1ccc(NC(=O)Nc2nnc(C)s2)cc1`, the growth is 102%.
With `NC1=NC(=O)C(c2ccccc2)(c2ccccc2)S1` the figure was 113%; with `O=C1/C(=C\c2ccc(F)cc2)CN(C(=O)c2ccccc2)C/C1=C\c1ccc(F)cc1`, 58%; with `CCCC1(CC(=O)O)OCCc2c1[nH]c1ccccc21` (stereo not given), 109%.
As for `COc1ccc2c(c1)N(CCO)C1=C(C(=O)OC1)C2c1ccc(OC)c(OC)c1` (stereo not given), the growth was 16.9%.
On to `COc1cccc(NC(=O)c2sc3nc4c(cc3c2N)C(O)CCC4)c1` (stereo not given), for which the growth was 10.2%.
For `O=C(Nc1ccc(CN2CCc3nc4cc(O)c(O)cc4cc32)cc1)c1ccc(Cl)c(Cl)c1`, the growth was 102%.
Consider `O=C(Nc1ccncc1)C(=O)c1cn(S(=O)(=O)c2cccc(Cl)c2)c2ccccc12`, for which the growth is 82.2%.
For `O=C(CSSCC(=O)c1ccc(Cl)cc1)c1ccc(Cl)cc1`, the growth is 35.8%.
As to `CC(C)(C)c1ccc(N2CSC(=S)N(c3ccc(C(C)(C)C)cc3)C2)cc1`, the growth was 91.7%.
Turning to `COc1cc(-c2cc(/C=C/C(=O)c3ccc(N)cc3)[nH]n2)cc(OC)c1OC`, the growth was -28.9% (active).
As to `CCCCCCN1C(=O)C2=C(c3ccc(Cl)cc3)Nc3c(c(C)nn3-c3ccccc3)C2c2ccccc21` (stereo not given), the growth was 106%.
As to `COc1cc(Cl)cc(-c2nn(-c3cccc(NC(=O)c4ccc(Cl)c(Cl)c4)c3)cc2-c2ccncc2)c1`, the growth was 65.2%.
The value for `CCN(CC)CCSCCN(CC)CC` was 102%; that for `FC(F)(F)c1ccc(-c2cnc(Cl)nc2N2CCC3(CC2)OCCO3)cc1` was 100%; that for `N=C(N)c1ccc(-c2ccc(-c3ccccc3)o2)nc1` was 90.3%.
On to `COc1ccc(-c2nc3sc(C4CC4)nn3c2/C=C2/C(=O)Nc3ccc(OC)cc32)cc1`, for which the growth was 77.7%.
As for `CN(C)c1ccc(N=C2C=CC(=O)c3ccccc32)cc1`, the growth is 15.3%.
Take `O=c1[nH]c2ccc(Cl)cc2c2ccccc12`: the growth was 42.7%.
As to `COc1cc(-c2cc(/C=C3\C(=O)Nc4cc(Cl)ccc43)[nH]n2)cc(OC)c1OC`, the growth was 34.7%.
As to `CCCCCCc1cc(N=Nc2ccc(S(=O)(=O)Nc3cc(C)nc(C)n3)cc2)c(O)cc1O`, the growth is 110%.
The value for `COc1ccc(-c2nn(-c3cccc(NC(=O)c4cccc(C(F)(F)F)c4)c3)cc2-c2ccncc2)cc1Cl` was 8.19% (active); that for `Cc1cc(Nc2ccc(Cl)cc2)nc(NCCCNc2ccnc3cc(Cl)ccc23)n1` was -44.9% (active).
Take `O=C(Nc1cccc(Cl)c1)Nc1nccs1`: the growth is 98.9%.
On to `CN(CCc1ccccn1)c1ccccc1`, for which the growth was 118%.
Take `O=C1/C(=C\c2ccccc2)CN(C(=O)c2ccccc2F)C/C1=C\c1ccccc1`: the growth was 51.6%.
`O=C(N/N=C/c1cc2ccccc2c2ccccc12)c1cc(O)c(O)c(O)c1`: the growth was 88.1%.
Consider `O=C(Nc1ccncc1)C(=O)c1cn(S(=O)(=O)c2cccc3ccccc23)c2ccccc12`, for which the growth was 85.7%.
`Nc1ncn(C2OC(CO)C(O)C2O)c(=O)n1` (stereo not given): the growth was -1.43% (active).
As to `COc1cc(C(=C2O[C@@H]([C@H]3COC(C)(C)O3)[C@H]3OC(C)(C)O[C@@H]23)c2cc(OC)c(OC)c(OC)c2)cc(OC)c1OC`, the growth is 111%.
For the compound `Clc1cccc(-c2nc(-c3cccs3)no2)c1`, the growth was 110%.
With `CCOC(=O)C(=Cc1ccc(Br)cc1)C(=O)OCC`, the growth was 22.4%.
With `COc1ccc(/C(=C2\O[C@@H]([C@H]3COC(C)(C)O3)[C@H]3OC(C)(C)O[C@@H]23)c2cc(OC)c(OC)c(OC)c2)cc1O`, the growth was 79.4%.
In the case of `N=c1c2c(-c3ccccc3)c(-c3ccccc3)n(Cc3ccccc3)c2ncn1CCCO`, the growth is 8.17% (active).
With `C#Cc1ccc(-n2c(/C=C/c3ccc(C(F)(F)F)cc3)nc3ncccc3c2=O)cc1` the figure was 72.1%.
The value for `Cc1ccc(-c2n[nH]c(=O)c3noc(-c4ccc(C)cc4)c23)cc1` was 17.3%; that for `CN(C)C=Nc1cc(Cl)ccc1Cl` was 116%.
